Laboratory results: article PMC4336329 (PLoS ONE, 2015)
Among all 310,000 compounds or so, about 14,000 (4.5%) showed an effect of 50% or more. The effect is printed as a negative number. The entries come from a sample that favours strong results as a whole.

Each compound was assayed against human ether-à-go-go-related gene (hERG) potassium channel (human, UniProt Q12809) (assay: primary screen, population patch clamp on CHO cells stably expressing hERG; higher = less effect of the substance).
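Note: peak tail current of the secondary pulse compared with the same well before compound.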

Chain of human ether-à-go-go-related gene (hERG) potassium channel (Q12809 whole entry, looked up): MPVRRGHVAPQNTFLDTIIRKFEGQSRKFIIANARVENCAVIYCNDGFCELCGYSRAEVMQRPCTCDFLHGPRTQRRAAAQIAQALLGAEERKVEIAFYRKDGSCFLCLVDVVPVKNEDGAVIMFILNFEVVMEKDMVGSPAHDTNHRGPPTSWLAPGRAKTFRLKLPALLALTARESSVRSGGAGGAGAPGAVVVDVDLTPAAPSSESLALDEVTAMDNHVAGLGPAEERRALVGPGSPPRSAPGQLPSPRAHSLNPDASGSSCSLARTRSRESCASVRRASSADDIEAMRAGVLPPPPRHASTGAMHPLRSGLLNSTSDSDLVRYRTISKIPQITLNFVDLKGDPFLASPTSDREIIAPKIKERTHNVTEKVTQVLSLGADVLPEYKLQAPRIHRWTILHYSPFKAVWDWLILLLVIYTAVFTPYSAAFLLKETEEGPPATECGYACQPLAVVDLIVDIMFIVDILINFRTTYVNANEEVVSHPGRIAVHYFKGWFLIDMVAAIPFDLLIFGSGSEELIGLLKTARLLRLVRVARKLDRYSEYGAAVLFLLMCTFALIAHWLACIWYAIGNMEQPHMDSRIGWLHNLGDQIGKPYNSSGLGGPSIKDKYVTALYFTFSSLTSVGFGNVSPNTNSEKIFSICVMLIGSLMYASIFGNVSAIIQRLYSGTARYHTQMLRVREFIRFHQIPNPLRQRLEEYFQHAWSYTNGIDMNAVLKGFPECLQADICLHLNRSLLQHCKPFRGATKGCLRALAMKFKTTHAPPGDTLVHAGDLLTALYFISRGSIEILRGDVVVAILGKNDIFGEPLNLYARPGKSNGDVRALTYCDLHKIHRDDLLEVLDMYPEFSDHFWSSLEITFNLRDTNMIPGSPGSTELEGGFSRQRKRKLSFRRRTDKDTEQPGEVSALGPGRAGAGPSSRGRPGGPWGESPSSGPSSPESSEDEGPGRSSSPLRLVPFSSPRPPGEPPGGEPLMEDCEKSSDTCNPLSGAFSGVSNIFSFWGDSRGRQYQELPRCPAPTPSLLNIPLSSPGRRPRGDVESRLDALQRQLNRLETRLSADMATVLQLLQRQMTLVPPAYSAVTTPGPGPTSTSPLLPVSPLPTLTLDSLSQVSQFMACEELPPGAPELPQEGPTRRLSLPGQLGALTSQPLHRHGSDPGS

**Q.** With `COc1ccc(C2(C(=O)Nc3ccc(C)c(C)c3)CCOCC2)cc1` as the compound, how does the “hERG current change (%, negative = inhibition) at 10uM” value read?
**A.** Its value is 6.97%.

**Q.** `CCn1c(=O)c(C(=O)NCCCO)c(O)c2ccccc21` was tested. Which “hERG current change (%, negative = inhibition) at 10uM” value did it give?
**A.** The value was 10.1%.

**Q.** How did the “hERG current change (%, negative = inhibition) at 10uM” value turn out when `COC(=O)c1ccc(Nc2cc(C)nc3ccccc23)cc1.Cl` was run?
**A.** Its value is -37.3%.

**Q.** How did the “hERG current change (%, negative = inhibition) at 10uM” value turn out when `CCOc1ccc(-n2c(-c3ccc(OC)cc3)c[n+]3c2CCCCC3)cc1.[Br-]` was run?
**A.** The value was -76%.

**Q.** How did the “hERG current change (%, negative = inhibition) at 10uM” value turn out when `CSCCC(NC(=O)c1ccccc1Cl)C(=O)NNC(=O)c1csc(N2CCOCC2)n1` (centres unmarked) was run?
**A.** The value was -29.9%.

**Q.** Which “hERG current change (%, negative = inhibition) at 10uM” value does the source give for `CC1(C)Cc2c(sc3c2C(=O)N(c2ccccc2)C2=NCCN23)CS1.Cl` here?
**A.** Its value is -5.58%.

**Q.** How did the “hERG current change (%, negative = inhibition) at 10uM” value turn out when `O=c1c2ccccc2oc2cc(NCCCn3ccnc3)ccc12` was run?
**A.** The value was -60.9%.

**Q.** For `Fc1ccc(OCCCCCCN2CCCC2)cc1`, which “hERG current change (%, negative = inhibition) at 10uM” value is on record?
**A.** Its value is -9.37%.

**Q.** How did the “hERG current change (%, negative = inhibition) at 10uM” value turn out when `Fc1ccccc1-c1nc(NCc2ccco2)c2ccccc2n1` was run?
**A.** Its value is -2.1%.

**Q.** For `O=C1CC(N2CCN(S(=O)(=O)c3ccccc3)CC2)C(=O)N1c1ccccc1` (centres unmarked), which “hERG current change (%, negative = inhibition) at 10uM” value is on record?
**A.** Its value is 1.87%.

**Q.** `O=S(=O)(c1ccsc1)N1CC=C(c2ccccc2)CC1` was tested. Which “hERG current change (%, negative = inhibition) at 10uM” value did it give?
**A.** The value was 15.7%.

**Q.** Which “hERG current change (%, negative = inhibition) at 10uM” value does the source give for `CCCCc1cc(C)c(S(=O)(=O)c2ccccc2C)c(=O)[nH]1` here?
**A.** Its value is 3.69%.

**Q.** For `Cc1cc(C)c(OCCCCCNCCO)c(C)c1`, which “hERG current change (%, negative = inhibition) at 10uM” value is on record?
**A.** The value was -5.77%.

**Q.** With `COc1nc2c(C)cccc2cc1-c1noc(-c2ccco2)n1` as the compound, how does the “hERG current change (%, negative = inhibition) at 10uM” value read?
**A.** Its value is -8.01%.

**Q.** How did the “hERG current change (%, negative = inhibition) at 10uM” value turn out when `C/C(CC(=O)Nc1ccccc1Cl)=N\NC(=O)C(=O)NCCO` was run?
**A.** The value was 6.65%.

**Q.** `O=C(c1ccc2c(c1)OCO2)N1CCN(c2cccc(C(F)(F)F)c2)CC1` was tested. Which “hERG current change (%, negative = inhibition) at 10uM” value did it give?
**A.** The value was -53.8%.

**Q.** How did the “hERG current change (%, negative = inhibition) at 10uM” value turn out when `Cc1cc(=O)n2nc(N3CCC(C(=O)N4CCN(c5ccccc5)CC4)CC3)sc2n1` was run?
**A.** Its value is -11.9%.

**Q.** Which “hERG current change (%, negative = inhibition) at 10uM” value does the source give for `O=C(NC1CC(=O)c2sccc21)c1ccc(Cl)cc1Cl` (centres unmarked) here?
**A.** Its value is -35.6%.

**Q.** `CC(C)CC(=O)NC(=S)N1CCN(c2ccc([N+](=O)[O-])cc2Cl)CC1` was tested. Which “hERG current change (%, negative = inhibition) at 10uM” value did it give?
**A.** The value was -30.9%.

**Q.** `Cc1cc(C(=O)COC(=O)CC2Sc3ccccc3NC2=O)c(C)n1-c1ccccc1` (centres unmarked) was tested. Which “hERG current change (%, negative = inhibition) at 10uM” value did it give?
**A.** The value was 28%.

**Q.** Which “hERG current change (%, negative = inhibition) at 10uM” value does the source give for `CCN1CCN(CC(=O)c2c[nH]c3ccc(C)cc23)CC1` here?
**A.** The value was -4.16%.

**Q.** Which “hERG current change (%, negative = inhibition) at 10uM” value does the source give for `CCS(=O)(=O)N1CCC(C(=O)N2CCC3(CC2)OCCO3)CC1` here?
**A.** Its value is 6.65%.

**Q.** `O=C(CCN1C(=O)c2ccccc2C1=O)Nn1cnnc1` was tested. Which “hERG current change (%, negative = inhibition) at 10uM” value did it give?
**A.** The value was -0.368%.

**Q.** With `CCn1ccnc1CN1CCCC(CO)(Cc2cccc(OC)c2)C1` (centres unmarked) as the compound, how does the “hERG current change (%, negative = inhibition) at 10uM” value read?
**A.** The value was -17.7%.

**Q.** How did the “hERG current change (%, negative = inhibition) at 10uM” value turn out when `Cc1ccc(SCC(=O)OC(C)C(=O)NCc2ccccc2)cc1` (centres unmarked) was run?
**A.** Its value is -1.8%.

**Q.** With `CCc1ccc(S(=O)(=O)Nc2c(NC3CCCCC3)c3ccccc3oc2=O)cc1` as the compound, how does the “hERG current change (%, negative = inhibition) at 10uM” value read?
**A.** The value was -3.7%.

**Q.** `CCC(CO)[n+]1c(C)cc(/C=C2\Sc3ccccc3N2Cc2ccccc2)cc1C.[Br-]` (centres unmarked) was tested. Which “hERG current change (%, negative = inhibition) at 10uM” value did it give?
**A.** Its value is -75.6%.

**Q.** For `Cn1c(SCC(=O)N2CCN(c3cccc(Cl)c3)CC2)nnc1-c1ccncc1`, which “hERG current change (%, negative = inhibition) at 10uM” value is on record?
**A.** The value was -55.9%.

**Q.** Which “hERG current change (%, negative = inhibition) at 10uM” value does the source give for `CC(=O)c1cn(C)c(=O)n(C)c1=O` here?
**A.** The value was 4.7%.

**Q.** For `COc1ccc(OC)c(N2C(=O)NC(=O)/C(=C/c3ccc([N+](=O)[O-])s3)C2=O)c1`, which “hERG current change (%, negative = inhibition) at 10uM” value is on record?
**A.** The value was 12.9%.

**Q.** How did the “hERG current change (%, negative = inhibition) at 10uM” value turn out when `CCOc1ccc(-c2nnn(CC(=O)c3cc(OC)ccc3OC)n2)cc1` was run?
**A.** Its value is -7.91%.

**Q.** Which “hERG current change (%, negative = inhibition) at 10uM” value does the source give for `O=S(=O)(/C=C/c1ccccc1)N1CCN(Cc2ccccc2)CC1` here?
**A.** The value was -25.3%.

**Q.** How did the “hERG current change (%, negative = inhibition) at 10uM” value turn out when `CCN(CC)CCNC(=O)c1c(C)n(-c2ccccc2)c2cc(Br)c(OC)cc12` was run?
**A.** The value was -51.5%.

**Q.** With `Cc1cc(C)c(NC(=S)N(CCN2CCCCC2)Cc2ccco2)c(C)c1` as the compound, how does the “hERG current change (%, negative = inhibition) at 10uM” value read?
**A.** The value was -37.9%.

**Q.** With `COc1ccc(/C=C/C(=O)NC(=S)NN2CCCCC2c2cccnc2)cc1OC` (centres unmarked) as the compound, how does the “hERG current change (%, negative = inhibition) at 10uM” value read?
**A.** The value was 3.25%.

**Q.** How did the “hERG current change (%, negative = inhibition) at 10uM” value turn out when `Cc1cccnc1NC(=O)c1ccc(Cl)c(S(=O)(=O)N2CCCC2)c1` was run?
**A.** The value was -9.58%.

**Q.** `Cc1ccc(C(C#N)c2ccc3c(C(F)(F)F)cc(C(F)(F)F)nc3n2)cc1` (centres unmarked) was tested. Which “hERG current change (%, negative = inhibition) at 10uM” value did it give?
**A.** The value was 11.1%.

**Q.** `CCN1C(=O)C(CC(=O)Nc2ccc(OC)cc2)N(CCc2ccc(OC)cc2)C1=S` (centres unmarked) was tested. Which “hERG current change (%, negative = inhibition) at 10uM” value did it give?
**A.** Its value is -1.17%.

**Q.** Which “hERG current change (%, negative = inhibition) at 10uM” value does the source give for `CC1CCCCC1NCC(=O)NCc1ccc(F)cc1.O=C(O)C(=O)O` (centres unmarked) here?
**A.** Its value is -8.33%.

**Q.** How did the “hERG current change (%, negative = inhibition) at 10uM” value turn out when `COc1ccc(CNC(=O)c2ccccc2SCC(=O)NCc2ccco2)cc1` was run?
**A.** The value was -31.3%.

**Q.** How did the “hERG current change (%, negative = inhibition) at 10uM” value turn out when `Cc1cc(C)c(OCCNCc2ccccc2)c(C)c1.O=C(O)C(=O)O` was run?
**A.** Its value is -5.71%.

**Q.** `Cc1ccc(N2C(=N)SCC2=O)cc1Cl` was tested. Which “hERG current change (%, negative = inhibition) at 10uM” value did it give?
**A.** Its value is -70.6%.

**Q.** With `CCOC(=O)c1[nH]nc(-c2c(O)cc(C)cc2O)c1-c1csc(C)n1` as the compound, how does the “hERG current change (%, negative = inhibition) at 10uM” value read?
**A.** Its value is 11.3%.

**Q.** How did the “hERG current change (%, negative = inhibition) at 10uM” value turn out when `O=C1CN(C(=O)c2ccccc2[N+](=O)[O-])C(c2ccccc2)c2cc(Br)ccc2N1` (centres unmarked) was run?
**A.** The value was -66.5%.

**Q.** How did the “hERG current change (%, negative = inhibition) at 10uM” value turn out when `COc1ccc(C(=O)Oc2coc(CSc3nnc(NC(=O)c4cccs4)s3)cc2=O)cc1` was run?
**A.** Its value is 24.2%.

**Q.** How did the “hERG current change (%, negative = inhibition) at 10uM” value turn out when `CCCN1C(=O)c2cc(C(=O)NC3CCCC3)ccc2C1O` (centres unmarked) was run?
**A.** The value was -2.01%.

**Q.** `COc1ccc(C(=O)NC(=S)NCc2cccnc2)cc1OC` was tested. Which “hERG current change (%, negative = inhibition) at 10uM” value did it give?
**A.** Its value is -57.3%.

**Q.** `CCNC(=S)N1CCC(C(=O)c2ccc(Cl)cc2)CC1` was tested. Which “hERG current change (%, negative = inhibition) at 10uM” value did it give?
**A.** The value was -16.8%.

**Q.** For `C=CCNC(=O)CC1C(=O)NCCN1Cc1ccc(-c2ccccc2)cc1` (centres unmarked), which “hERG current change (%, negative = inhibition) at 10uM” value is on record?
**A.** Its value is -7.59%.

**Q.** With `Cc1ccccc1NCC(=O)N/N=C/c1c(C)c(C(=O)c2ccc(Cl)cc2)n2ccccc12` as the compound, how does the “hERG current change (%, negative = inhibition) at 10uM” value read?
**A.** The value was -4.11%.

**Q.** How did the “hERG current change (%, negative = inhibition) at 10uM” value turn out when `COc1ccc(-c2ccc(=O)n(CC(=O)Nc3nnc(C(C)C)s3)n2)cc1OC` was run?
**A.** Its value is 11.9%.

**Q.** With `Cn1cccc1C(=O)c1cccc([N+](=O)[O-])c1` as the compound, how does the “hERG current change (%, negative = inhibition) at 10uM” value read?
**A.** The value was -52.9%.

**Q.** How did the “hERG current change (%, negative = inhibition) at 10uM” value turn out when `Cc1nn(Cc2cccc(C(=O)N3N=C(C(F)F)CC3(O)C(F)F)c2)c(C)c1[N+](=O)[O-]` (centres unmarked) was run?
**A.** Its value is -19.6%.

**Q.** `COc1ccc(CCNC(=O)C2CC3Cn4c(nc5ccccc54)C3N2c2ccccc2)cc1` (centres unmarked) was tested. Which “hERG current change (%, negative = inhibition) at 10uM” value did it give?
**A.** The value was -7.57%.

**Q.** For `O=C(Nc1ccc(Cc2ccncc2)cc1)c1cc(F)c(F)cc1Cl`, which “hERG current change (%, negative = inhibition) at 10uM” value is on record?
**A.** Its value is -71.2%.

**Q.** With `Cc1c(CCC(=O)NCC(=O)NCC(=O)O)c(=O)oc2cc3oc4c(c3cc12)CCCC4` as the compound, how does the “hERG current change (%, negative = inhibition) at 10uM” value read?
**A.** The value was 4.87%.
